The panel holds about 83,000 compounds, 20% with a hit somewhere; the sample as a whole holds those more often.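 In brief: 96-well plates, 48 h treatment, single concentration, percent growth endpoint.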 Activity calls are given as the source filed them. How the source made its calls: active means growth percent below 10; inactive means the rest.
Legend:
Experiment in all cases: NCI-60 one-dose screen, 48 h (100 = growth as untreated, 0 = no growth, -100 = all killed)
Details in all cases: 10 µM unless noted
SK-MEL-2 melanoma = tested on: SK-MEL-2 melanoma
SN12C renal = tested on: SN12C renal
UO-31 renal = tested on: UO-31 renal
TK-10 renal = tested on: TK-10 renal
ACHN renal = tested on: ACHN renal
A498 renal = tested on: A498 renal
CCRF-CEM leukemia = tested on: CCRF-CEM leukemia
MOLT-4 leukemia = tested on: MOLT-4 leukemia
CAKI-1 renal = tested on: CAKI-1 renal

Measured: growth

O=c1[nH]c2ccccc2cc1-c1nnc(Cc2ccccc2)o1
inactive: SK-MEL-2 melanoma 78.4% | SN12C renal 74% | UO-31 renal 40% | TK-10 renal 112% | ACHN renal 65.9% | A498 renal 106% | CCRF-CEM leukemia 19% | MOLT-4 leukemia 57.1%

Cc1nc(Nc2cccnc2)sc1C(=O)/C=C/c1ccc(F)cc1
active: SN12C renal 5.77% | CCRF-CEM leukemia 1.27%
inactive: SK-MEL-2 melanoma 92.4% | UO-31 renal 29.9% | TK-10 renal 54% | ACHN renal 38.7% | CAKI-1 renal 46.2% | MOLT-4 leukemia 81.7%

O=S(=O)(NCCCNc1nccc(-c2c(-c3ccccc3)nc3sccn23)n1)c1ccc(F)cc1
inactive: SK-MEL-2 melanoma 53.8% | SN12C renal 44.1% | UO-31 renal 24.9% | TK-10 renal 72.7% | ACHN renal 26.6% | CAKI-1 renal 33.1% | CCRF-CEM leukemia 31.2% | MOLT-4 leukemia 38.4%

O=C(Nc1ccc(Br)c(Cl)c1)c1cc(F)ccc1O
inactive: TK-10 renal 21.3%
active: SK-MEL-2 melanoma -32.6% | SN12C renal 5.56% | UO-31 renal -1.56% | ACHN renal 0.577% | CAKI-1 renal -48.8% | CCRF-CEM leukemia 6.75% | MOLT-4 leukemia -23%

COc1ccc(C(=O)/C=C/c2cccc([N+](=O)[O-])c2)c(OC)c1
active: SN12C renal 8.76% | UO-31 renal -13% | ACHN renal -43.5% | CCRF-CEM leukemia 5.85% | MOLT-4 leukemia 7.24%
inactive: SK-MEL-2 melanoma 72.4% | TK-10 renal 50% | CAKI-1 renal 24.8%

COc1cccc(-c2nc3sccn3c2-c2ccnc(NCCCNS(=O)(=O)c3ccc(F)cc3)n2)c1
inactive: SK-MEL-2 melanoma 40.8% | SN12C renal 36.8% | UO-31 renal 12.5% | TK-10 renal 66.2% | ACHN renal 21.8% | CAKI-1 renal 30.9% | CCRF-CEM leukemia 24.6% | MOLT-4 leukemia 23.2%

COc1cc(OC)c(C(=O)/C=C/c2cccc(C#N)c2)c(OC)c1
inactive: SN12C renal 15.6% | UO-31 renal 12.4% | TK-10 renal 24.8% | CAKI-1 renal 15.9% | MOLT-4 leukemia 11.7%
active: SK-MEL-2 melanoma -34.8% | ACHN renal -33.9% | CCRF-CEM leukemia 2.65%

COc1ccc(S(=O)(=O)Nc2cc(/C=C\c3cc(OC)c(OC)c(OC)c3)cc(OC)c2OC)cc1OC
inactive: SK-MEL-2 melanoma 36.6% | SN12C renal 45% | UO-31 renal 40.7% | TK-10 renal 73.4% | ACHN renal 45.1% | CAKI-1 renal 24.4% | MOLT-4 leukemia 17.1%
active: CCRF-CEM leukemia 9.18%

COc1ccc(OC)c(-c2ccc(-c3ccccc3N)c3[nH]c4ccccc4c23)c1
inactive: SK-MEL-2 melanoma 77.1% | SN12C renal 87.6% | UO-31 renal 58.4% | TK-10 renal 103% | ACHN renal 80.7% | CAKI-1 renal 73% | CCRF-CEM leukemia 103% | MOLT-4 leukemia 56.4%

CC(C)CCN(CCCNc1c2c(nc3ccccc13)CCCC2)CCC(C)C
inactive: SK-MEL-2 melanoma 109% | SN12C renal 89.7% | UO-31 renal 56.5% | TK-10 renal 93.8% | ACHN renal 98% | CAKI-1 renal 76.5% | CCRF-CEM leukemia 74.3% | MOLT-4 leukemia 70.7%

CCOC(=O)C1=C(C)NC(=O)NC1c1ccc(OCC(=O)N/N=C/c2ccc(Cl)cc2)cc1 (configuration not stated)
inactive: SK-MEL-2 melanoma 94.3% | SN12C renal 97% | UO-31 renal 93.7% | TK-10 renal 99% | ACHN renal 96.8% | CAKI-1 renal 99.8% | CCRF-CEM leukemia 92.1% | MOLT-4 leukemia 92.3%

CCn1c(=O)c2c(=O)c3c4c(oc3oc2c2ccccc21)C(=O)c1ccccc1C4=O
active: CCRF-CEM leukemia 2.47% | MOLT-4 leukemia -24.5%
inactive: SK-MEL-2 melanoma 79.9% | SN12C renal 87.2% | UO-31 renal 81.8% | TK-10 renal 112% | ACHN renal 79.6% | CAKI-1 renal 72.6%

COc1cccc(-c2nc3sccn3c2-c2ccnc(NCCCNS(=O)(=O)c3ccccc3)n2)c1
inactive: SK-MEL-2 melanoma 58.1% | SN12C renal 55% | UO-31 renal 29.5% | TK-10 renal 82% | ACHN renal 40.2% | CAKI-1 renal 52.5% | CCRF-CEM leukemia 30% | MOLT-4 leukemia 29.4%

O=S(=O)(NCCNc1nccc(-c2c(-c3ccccc3)nc3sccn23)n1)c1ccc(O)cc1
inactive: SK-MEL-2 melanoma 49.7% | SN12C renal 40.3% | UO-31 renal 31.4% | TK-10 renal 62.2% | ACHN renal 25.8% | CAKI-1 renal 53.5% | CCRF-CEM leukemia 52.2% | MOLT-4 leukemia 28.7%

COc1ccc(/C=C/C(=O)c2cccc(B(O)O)c2)cc1O
inactive: SK-MEL-2 melanoma 107% | SN12C renal 28.7% | UO-31 renal 19.9% | TK-10 renal 99.3% | ACHN renal 60.6% | A498 renal 52.1% | CCRF-CEM leukemia 37.3% | MOLT-4 leukemia 46.6%

O=C(CCl)NCCNc1nccc(Nc2ccc(S(=O)(=O)Nc3ccccn3)cc2)n1
inactive: SK-MEL-2 melanoma 32.8% | SN12C renal 13.5% | UO-31 renal 47.4% | TK-10 renal 50% | ACHN renal 25.6% | CAKI-1 renal 10.3% | CCRF-CEM leukemia 12.3% | MOLT-4 leukemia 23.8%

COc1cccc(/C=C2\SC(N3CCN(c4ccccn4)CC3)=NC2=O)c1
inactive: SK-MEL-2 melanoma 86.9% | SN12C renal 102% | UO-31 renal 84.5% | TK-10 renal 90.9% | ACHN renal 104% | CAKI-1 renal 104% | CCRF-CEM leukemia 63.4% | MOLT-4 leukemia 90.4%

CCOC(=O)C(Cc1ccccc1)n1c(O)c(C=Nc2ccc(C(=O)OCCN(CC)CC)cc2)sc1=O (configuration not stated)
inactive: SK-MEL-2 melanoma 90.7% | SN12C renal 92.1% | UO-31 renal 84.7% | TK-10 renal 112% | ACHN renal 104% | CAKI-1 renal 97.4% | CCRF-CEM leukemia 68.2% | MOLT-4 leukemia 69.3%

CNC(=O)Cc1nc(-c2cccc(NS(=O)(=O)c3c(F)cccc3F)c2F)c(-c2ccnc(Nc3ccccc3)n2)s1
inactive: SK-MEL-2 melanoma 55.2% | SN12C renal 40.5% | UO-31 renal 27.3% | TK-10 renal 42.7% | ACHN renal 10.7% | CAKI-1 renal 41.5% | CCRF-CEM leukemia 87.6% | MOLT-4 leukemia 68.4%
